Bioassay records as filed in PubChem BioAssay.
ROS inducer = cancer cell ROS induction; U2OS ROS induction, H2DCF-DA fluorescence; ROS induction (% of piperlongumine), % at 10 µM; hit rate 2% among 46,000; in the data active = ROS induction above about 79%, passing the limit was not always enough;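 note: 0% = DMSO vehicle median and 100% = reference compound median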
BJeLR viability = lowers viability of BJeLR cells; BJeLR fibroblasts viability, CellTiterGlo ATP luminescence, 48 h; HRASV12, hTERT and SV40 LT/ST transformed; viability loss activity score, % (concentration not given with the values); hit rate 0.64% among 30,000; AID 2275; in the data active = viability loss activity score above about 50%;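 note: higher score means fewer live cells and less ATP luminescence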
YB-1 expression = YB-1 expression inhibition; delta delta Cp (YB-1 minus CDIP) (test concentration not listed); hit rate 0.37% among 30,000; AID 434959; U2OS, qRT-PCR YB-1 vs CDIP delta delta Cp, 16 h; active compounds read high; zero = DMSO, each unit about twofold;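 active = delta delta Cp rounded down to an integer at or above 3, about 3 SD of DMSO wells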;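 note: higher means less YB-1 transcript or more CDIP transcript relative to DMSO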
MITF inh = MITF inhibition; TRPM1 promoter luciferase, luminescence, 24 h; hit rate 0.28% among 37,000; inhibition, % (no concentration beside the values); in the data active = inhibition above about 85%;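 note: human melanocyte line stably carrying TRPM1 promoter luciferase reporter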
* marks the source's active call; other numbers are inactive results; . = not tested or not shown. Most compounds without a hit are left out; they make up all but 2.5% or so of the library.

SMILES	ROS inducer	BJeLR viability	YB-1 expression	MITF inh
C[C@]12CC[C@H](O)C[C@H]1CC[C@@H]1[C@@H]2CC[C@]2(C)[C@@H](C3=CC(=O)OC3)CC[C@]12O	1	91*	0.25	40
Cc1cc(OCc2c(F)cccc2Cl)c2c3c(c(=O)oc2c1)CCCC3	-3	-1	.	.
CN1C(=O)NC(=O)/C(=C\C=C\c2ccco2)C1=O	-9	-3	.	.
CN(C)C(=O)Oc1nnc(SCCS(=O)(=O)c2ccc(F)cc2)n1-c1ccccc1	.	-2	.	.
CCC(C)[C@H]1C(=O)O[C@H](C(C)C)C(=O)N(C)[C@@H](C(C)C)C(=O)O[C@H](C(C)C)C(=O)N(C)[C@@H](C(C)C)C(=O)O[C@H](C(C)C)C(=O)N1C (stereo not given in full)	31	.	0.23	.
COc1cc([C@@H]2c3cc4c(cc3[C@H](OC(C)=O)[C@H]3COC(=O)[C@@H]23)OCO4)cc(OC)c1OC	-11	33	0.62	37
CCOC(=O)C1(c2ccccc2)CCN(C(=O)c2c(C)oc3ccc(OC)cc23)CC1	80*	2	.	.
C[C@@H]1C(=O)O[C@H]2[C@H]1CC[C@@]1(C)C=CC(=O)[C@@]3(C)O[C@@]213	-4	7	4*	-2
C/C=C(/C)C(=O)O[C@H]1C(C)=C2[C@H]([C@@H]1OC(=O)CCCCCCC)[C@@](C)(OC(C)=O)C[C@H](OC(=O)CCC)[C@@]1(O)[C@H]2OC(=O)[C@@]1(C)O	13	33	-0.57	105*
CC(=O)OCC(=O)[C@H]1CC[C@H]2[C@@H]3CC[C@H]4C[C@H](O)CC[C@]4(C)[C@H]3C(=O)C[C@]12C	-2	-4	-0.63	16
C[C@@H]1CCC/C=C/[C@H]2C[C@@H](O)C[C@@H]2[C@@H](O)/C=C\C(=O)O1	-10	39	0.2	87*
CO[C@H]1[C@@H](O)[C@@H](C)O[C@@H](OC2CCC3(C)C(CC[C@@H]4[C@@H]3CCC3(C)C(C5=CC(=O)OC5)C(O)CC43O)C2)[C@@H]1O (stereo not given in full)	8	111*	2.1	19
CO[C@H]1[C@@H](O)[C@@H](C)O[C@@H](O[C@@H]2C=C3C(OC(C)=O)CC4(O)C(CC[C@]5(C)[C@@H](C6=CC(=O)OC6)CC[C@]45O)[C@@]3(C)CC2)[C@@H]1O (stereo not given in full)	7	115*	-0.07	36
CCOc1ccccc1C1NC(=S)NC(c2ccccc2OCC)C12C(=O)NC(=O)NC2=O (stereo not given)	.	0	.	.
O=[N+]([O-])c1ccc(O)c([N+](=O)[O-])c1	-14	14	0.27	105*
Cc1cc(Br)c(NC(=O)C2C(C)(C)C2(C)C)c(Br)c1	1	-2	-0.34	11
COc1cc([C@@H]2c3cc4c(cc3[C@@H](O)C3COC(=O)C32)OCO4)cc(OC)c1O (stereo not given in full)	42	50*	0.016	44
CC(N)Cc1c[nH]c2ccc(OCc3cccs3)cc12 (stereo not given)	99*	-2	-1.3	-1
CN(C)c1ccc(/C=C/C=C2/C(=O)NC(=O)N(c3ccccc3)C2=O)cc1	.	60*	.	.
CCN1C[C@]2(COC)CC[C@H](O)[C@]34C1[C@H](C[C@H]23)[C@@]1(O)C[C@H](OC)[C@H]2C[C@@H]4[C@@H]1[C@H]2OC(C)=O	0	0	-0.24	-1
COc1ccc2c(c1OC)C(=O)O[C@H]2[C@H]1c2cc3c(cc2CCN1C)OCO3	7	-6	6.4*	-3
CC[C@H]1CN2CCc3cc(OC)c(OC)cc3[C@@H]2C[C@@H]1C[C@H]1NCCc2cc(O)c(OC)cc21	9	94*	1.2	88*
